The supplement of paper PMC6555819

Tested on: VDR:RXRa (NR concentration 270 nM, RXRa partner concentration 90 nM)
Assay: PBM binding z-score (relative to random genomic background probes); higher = stronger binding; sequences stand for … in GC…GCGATTGACAGCGTAGAATGAAGG
Method: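 Protein-binding microarray (Agilent 4x180K custom design, double-stranded 60-nt probes: 5' GC cap, 34-nt variable region, 24-nt constant primer region; full probe sequence given). Purified or IVT nuclear receptor:RXRα heterodimers (3:1 NR:RXRα, mostly 270:90 nM) or homodimers were incubated for 1 h in PBS with 2% milk and no ligand, then detected with Alexa488 antibodies. Fluorescence from o1-orientation probes (~5 replicates averaged) was converted to z-scores against 500 random hg19 background probes. Variable regions are seed direct-repeat (DR0–DR5) sites, all their single-nucleotide variants and half-site ablations.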

Sequence	PBM binding z-score
TGTCAAAGCTCAAAGGTAACGTAAGTATCCACAC	0.171
TCTCGGATGACACGAAAGGTCAGAGCTCGACATC	2.94
TCGAGTAGGTTACGGGTGCATTCAGGGATGAAGA	3.53
CGTCTAAGGTCAGCAGGTCAGTGAAAGCGACGTG	4.3
CAAACTAGGTCACGAGGTCAAAGTCCGCTTCCCG	6.42
CGAACTAGGTCACCAGGAAAGTGAAGAGGTTGGA	1.66
ATCGAACGGTCGACGAGGTGAGTATACACCGTTT	0.299
TCGAGTAGGTTACGGCGGCATTCAGGGATGAAGA	-0.251
TCTAGTTGGTCATGGAGGTCACACACGACGGGTA	5.98
CCTACTGGGCCAATAAGGTCATTGATGCCGATAA	5.29
GCTGCTAGGTCAACTGAAGGTCAGCTAAAGCTCG	4.15
CATACTAGGTCAAAGGTCAAAGTCGAGCCAACCA	6.61
CAAACTAGGTCACAGAGGTCGAAGTCCGTGCGTA	6.75
TATACTGGGTCAAAGGCCAGAGTACGAATGTCGA	2.38
TCGAGTAGGTTACGGGGACATTCAGGGATGAAGA	1.27
CCGAGTACGTTACGAGGGGGCATTCAGTGCGAAT	4.15
CAAACTAGGTCACGAAAGGTCAAAGTGGAATGAC	6.71
ACTAGTTGGTCAGCTGAGGTCACACAAAATTCGG	4.79
ATATGTAGGTTAGGGTCAATCAGAAAGTAGGGAA	3.8
CAAACTAGGTCACAGAGGGCAAAGTCCGTGCGTA	7.09

Sequence	PBM binding z-score
CCGAGTAGCTTACGAGGGGGCATTCAGTGCGAAT	3.41
CAAACTAGGTCACGAAAGGTCAAAGCCGAATGAC	6.5
TCAGATAGGTAAAGGTGAAAGTCGAACGATATGA	0.979
AGTCAAAGTTCATCTAGGTAACGAAAGATATGCT	4.81
AATACAGGGTCACTAGGCCCGAGTAGGTACGAAT	3.96
CCTGCTAGGTCATGGTCAGGTAATCTACAGTATG	1.76
ATATGTAGGATATCGGGTCATTCAGTTTGCGCAT	4.94
TCTGCTAGGTCAACGATGGTCAGCGAATCTGCTA	1.66
TCGAGTAGGTTACGGGGGAATTCAGGGATGAAGA	1.25
CCTACTGGGTCATTCAGAGGTCATTGATCATATG	6.25
CGTCCAAGGTCCATGCTAGGTCAGTGAAAGCATT	0.731
TCGAGTAGGTTACGGAGGCATTCAGGGATGAAGA	0.176
CAAACTAGGTCAAAGGTCAACGTCGAGCCAACCA	6.69
CTATGTAGATTAAGGGGGTCATTCAGTTTGAAAG	6.53
CTATGTAGGTTAAGTGGGTCATTCAGTTTGAAAG	4.99
CCTGCTCGGTCAATGGTCAGCTAAAGCAGCTCGC	-0.375
CGTCCAAGGTAAGAGAGGTCAGTGAATGCCGAGT	4
ATATGTAGGTTACATGCGGGTCATTCAGGCTATG	3.78
CGAACTAGGTCAAAGGACAGTGAAAGGCGACGTA	1.32
ATCGAAAGGTCGAAGGTGAGTCTACCCACCCGAA	3.08
